Test results as given in ChEMBL document CHEMBL1961873, “Compounds: GSK PKIS; Assays: Nanosyn kinase panel” (2012).

Assays:
[1] = molecular target: Protein kinase C gamma type (Homo sapiens) (UniProt P05129); settings: at 1 µM;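 further: each value is an averaged percent inhibition of the enzyme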
[2] = molecular target: T1, Protein kinase C iota type (Homo sapiens) (UniProt P41743); settings: at 0.1 µM
T1 sequence (whole entry): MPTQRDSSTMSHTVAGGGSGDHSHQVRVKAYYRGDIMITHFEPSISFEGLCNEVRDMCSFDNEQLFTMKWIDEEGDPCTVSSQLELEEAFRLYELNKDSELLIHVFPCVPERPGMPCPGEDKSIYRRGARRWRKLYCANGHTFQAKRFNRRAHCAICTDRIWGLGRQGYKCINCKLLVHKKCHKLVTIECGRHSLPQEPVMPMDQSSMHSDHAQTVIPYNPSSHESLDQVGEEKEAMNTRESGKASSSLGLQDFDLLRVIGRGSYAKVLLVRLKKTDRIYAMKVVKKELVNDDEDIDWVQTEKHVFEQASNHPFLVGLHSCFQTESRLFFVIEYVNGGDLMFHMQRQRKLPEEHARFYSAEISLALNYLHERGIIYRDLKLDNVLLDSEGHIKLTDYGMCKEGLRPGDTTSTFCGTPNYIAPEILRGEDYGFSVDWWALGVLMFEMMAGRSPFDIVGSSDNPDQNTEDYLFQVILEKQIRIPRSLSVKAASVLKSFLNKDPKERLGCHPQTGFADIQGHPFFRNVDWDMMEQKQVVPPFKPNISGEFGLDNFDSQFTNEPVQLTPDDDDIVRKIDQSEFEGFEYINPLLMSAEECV

[3] = molecular target: T1, Protein kinase C iota type (Homo sapiens); settings: at 1 µM
[4] = molecular target: Protein kinase C theta type (Homo sapiens) (UniProt Q04759); settings: at 0.1 µM
[5] = molecular target: Protein kinase C theta type (Homo sapiens) (UniProt Q04759); settings: at 1 µM
[6] = molecular target: Protein kinase C beta type (Homo sapiens) (UniProt P05771); settings: at 0.1 µM
[7] = molecular target: Protein kinase C beta type (Homo sapiens) (UniProt P05771); settings: at 1 µM
[8] = molecular target: T2, Serine/threonine-protein kinase D1 (Homo sapiens) (UniProt Q15139); settings: at 0.1 µM
T2 sequence (whole entry): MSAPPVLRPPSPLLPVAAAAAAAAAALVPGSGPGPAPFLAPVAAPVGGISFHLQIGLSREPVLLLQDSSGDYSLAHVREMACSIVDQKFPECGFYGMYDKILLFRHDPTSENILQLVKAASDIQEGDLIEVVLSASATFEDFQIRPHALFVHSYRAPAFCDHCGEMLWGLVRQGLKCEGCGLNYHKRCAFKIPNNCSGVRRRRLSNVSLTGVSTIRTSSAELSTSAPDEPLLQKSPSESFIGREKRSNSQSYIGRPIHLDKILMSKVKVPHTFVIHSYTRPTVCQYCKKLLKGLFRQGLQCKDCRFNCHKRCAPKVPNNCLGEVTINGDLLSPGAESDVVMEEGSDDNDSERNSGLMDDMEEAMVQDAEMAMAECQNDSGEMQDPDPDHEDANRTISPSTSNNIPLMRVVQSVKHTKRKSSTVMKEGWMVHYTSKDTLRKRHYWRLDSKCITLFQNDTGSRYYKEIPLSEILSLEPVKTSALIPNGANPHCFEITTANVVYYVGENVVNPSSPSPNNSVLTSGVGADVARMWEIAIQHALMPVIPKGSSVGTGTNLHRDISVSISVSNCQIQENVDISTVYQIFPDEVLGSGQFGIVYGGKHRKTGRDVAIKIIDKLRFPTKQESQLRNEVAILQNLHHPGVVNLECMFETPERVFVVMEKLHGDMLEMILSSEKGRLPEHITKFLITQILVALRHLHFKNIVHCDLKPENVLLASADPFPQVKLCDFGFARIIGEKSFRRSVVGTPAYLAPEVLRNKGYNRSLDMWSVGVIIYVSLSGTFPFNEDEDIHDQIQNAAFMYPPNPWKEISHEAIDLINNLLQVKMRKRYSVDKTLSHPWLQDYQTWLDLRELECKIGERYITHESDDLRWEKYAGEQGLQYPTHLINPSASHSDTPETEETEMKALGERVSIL

[9] = molecular target: T2, Serine/threonine-protein kinase D1 (Homo sapiens); settings: at 1 µM
[10] = molecular target: T3, Serine/threonine-protein kinase D2 (Homo sapiens) (UniProt Q9BZL6); settings: at 0.1 µM
T3 sequence (whole entry): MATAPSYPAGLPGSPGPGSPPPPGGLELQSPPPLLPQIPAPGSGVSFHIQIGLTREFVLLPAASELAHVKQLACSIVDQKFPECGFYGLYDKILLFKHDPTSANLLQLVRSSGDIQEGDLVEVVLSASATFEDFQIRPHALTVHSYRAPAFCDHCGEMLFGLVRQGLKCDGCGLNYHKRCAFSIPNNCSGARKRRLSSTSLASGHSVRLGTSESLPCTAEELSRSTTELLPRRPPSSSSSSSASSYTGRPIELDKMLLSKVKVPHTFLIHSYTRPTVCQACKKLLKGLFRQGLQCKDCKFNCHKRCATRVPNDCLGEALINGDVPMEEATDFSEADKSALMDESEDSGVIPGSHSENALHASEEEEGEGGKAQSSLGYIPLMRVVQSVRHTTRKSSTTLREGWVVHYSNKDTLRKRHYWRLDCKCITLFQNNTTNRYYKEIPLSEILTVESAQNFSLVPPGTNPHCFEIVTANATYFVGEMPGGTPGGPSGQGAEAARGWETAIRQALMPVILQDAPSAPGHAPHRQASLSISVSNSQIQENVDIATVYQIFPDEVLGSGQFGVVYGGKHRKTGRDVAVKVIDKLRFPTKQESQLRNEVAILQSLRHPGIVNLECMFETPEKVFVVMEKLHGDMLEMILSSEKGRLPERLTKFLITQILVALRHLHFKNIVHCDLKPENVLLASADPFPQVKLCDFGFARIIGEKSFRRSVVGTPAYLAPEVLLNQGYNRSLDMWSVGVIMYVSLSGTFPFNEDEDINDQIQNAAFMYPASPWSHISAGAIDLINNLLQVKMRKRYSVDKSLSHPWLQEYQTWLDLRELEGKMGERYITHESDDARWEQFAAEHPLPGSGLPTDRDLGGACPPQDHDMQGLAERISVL

[11] = molecular target: T3, Serine/threonine-protein kinase D2 (Homo sapiens); settings: at 1 µM
[12] = molecular target: T4, Serine/threonine-protein kinase D3 (Homo sapiens) (UniProt O94806); settings: at 0.1 µM
T4 sequence (whole entry): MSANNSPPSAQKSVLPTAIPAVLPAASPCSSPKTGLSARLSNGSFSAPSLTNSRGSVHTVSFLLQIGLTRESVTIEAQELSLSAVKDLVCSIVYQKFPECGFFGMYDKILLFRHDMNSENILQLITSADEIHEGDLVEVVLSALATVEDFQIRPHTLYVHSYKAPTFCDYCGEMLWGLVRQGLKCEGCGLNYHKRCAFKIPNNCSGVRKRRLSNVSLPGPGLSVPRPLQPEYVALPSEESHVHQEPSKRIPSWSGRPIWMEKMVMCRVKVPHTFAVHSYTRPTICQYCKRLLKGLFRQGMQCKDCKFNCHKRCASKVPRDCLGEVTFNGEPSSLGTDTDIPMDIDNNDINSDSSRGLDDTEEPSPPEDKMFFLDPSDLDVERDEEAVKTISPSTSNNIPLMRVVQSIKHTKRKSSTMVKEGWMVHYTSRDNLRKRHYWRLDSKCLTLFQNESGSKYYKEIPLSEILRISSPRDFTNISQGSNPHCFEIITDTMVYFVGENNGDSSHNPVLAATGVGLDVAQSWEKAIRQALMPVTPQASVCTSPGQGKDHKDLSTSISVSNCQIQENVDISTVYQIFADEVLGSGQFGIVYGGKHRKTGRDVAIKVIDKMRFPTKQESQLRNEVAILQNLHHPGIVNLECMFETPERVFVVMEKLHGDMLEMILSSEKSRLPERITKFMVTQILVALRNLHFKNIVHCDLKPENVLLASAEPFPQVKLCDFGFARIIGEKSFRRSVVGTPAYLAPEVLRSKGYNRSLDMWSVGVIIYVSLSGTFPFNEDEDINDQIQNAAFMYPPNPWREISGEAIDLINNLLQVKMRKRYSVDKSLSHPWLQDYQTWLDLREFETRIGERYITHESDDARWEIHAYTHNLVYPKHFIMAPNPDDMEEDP

[13] = molecular target: T4, Serine/threonine-protein kinase D3 (Homo sapiens); settings: at 1 µM
[14] = molecular target: T5, cGMP-dependent protein kinase 1 (Homo sapiens) (UniProt Q13976); settings: at 0.1 µM
T5 sequence (whole entry): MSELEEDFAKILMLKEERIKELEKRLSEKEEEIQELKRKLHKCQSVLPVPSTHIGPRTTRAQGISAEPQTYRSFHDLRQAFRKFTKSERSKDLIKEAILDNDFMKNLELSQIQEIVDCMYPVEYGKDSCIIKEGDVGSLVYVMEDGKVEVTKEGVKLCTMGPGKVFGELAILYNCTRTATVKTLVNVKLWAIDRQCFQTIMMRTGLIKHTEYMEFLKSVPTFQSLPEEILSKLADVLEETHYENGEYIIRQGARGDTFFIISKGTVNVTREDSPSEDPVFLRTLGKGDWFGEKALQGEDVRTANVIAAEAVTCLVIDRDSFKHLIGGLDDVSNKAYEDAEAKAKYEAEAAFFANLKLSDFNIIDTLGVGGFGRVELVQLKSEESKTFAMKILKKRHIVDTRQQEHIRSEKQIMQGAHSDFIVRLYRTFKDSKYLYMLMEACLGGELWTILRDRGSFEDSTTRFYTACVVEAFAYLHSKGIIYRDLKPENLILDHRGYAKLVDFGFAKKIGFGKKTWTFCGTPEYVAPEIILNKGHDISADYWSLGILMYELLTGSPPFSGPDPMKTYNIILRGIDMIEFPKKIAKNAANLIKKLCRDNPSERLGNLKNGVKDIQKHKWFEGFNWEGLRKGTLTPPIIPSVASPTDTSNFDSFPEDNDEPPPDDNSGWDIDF

[15] = molecular target: T5, cGMP-dependent protein kinase 1 (Homo sapiens); settings: at 1 µM
[16] = molecular target: T6, cGMP-dependent protein kinase 2 (Homo sapiens) (UniProt Q13237); settings: at 0.1 µM
T6 sequence (whole entry): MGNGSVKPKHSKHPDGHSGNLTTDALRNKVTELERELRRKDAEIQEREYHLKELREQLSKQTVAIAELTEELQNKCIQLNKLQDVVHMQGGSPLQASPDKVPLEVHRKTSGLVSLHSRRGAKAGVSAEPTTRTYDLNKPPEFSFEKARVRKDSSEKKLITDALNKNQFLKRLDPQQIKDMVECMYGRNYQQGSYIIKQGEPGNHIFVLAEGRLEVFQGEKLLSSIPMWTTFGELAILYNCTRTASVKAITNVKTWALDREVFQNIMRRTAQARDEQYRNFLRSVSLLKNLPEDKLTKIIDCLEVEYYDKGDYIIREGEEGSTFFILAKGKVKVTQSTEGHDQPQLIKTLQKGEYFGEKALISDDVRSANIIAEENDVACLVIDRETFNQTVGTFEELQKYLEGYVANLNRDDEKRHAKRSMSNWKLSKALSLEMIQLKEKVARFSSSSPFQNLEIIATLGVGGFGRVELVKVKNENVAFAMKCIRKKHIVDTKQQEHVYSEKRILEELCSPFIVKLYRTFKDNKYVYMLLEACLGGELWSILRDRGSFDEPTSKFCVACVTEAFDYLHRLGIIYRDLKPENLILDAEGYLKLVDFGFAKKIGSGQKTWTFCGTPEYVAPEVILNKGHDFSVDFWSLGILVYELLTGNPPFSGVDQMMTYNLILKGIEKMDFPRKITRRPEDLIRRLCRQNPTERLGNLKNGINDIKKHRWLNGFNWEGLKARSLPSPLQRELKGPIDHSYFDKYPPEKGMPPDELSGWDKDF

[17] = molecular target: T6, cGMP-dependent protein kinase 2 (Homo sapiens); settings: at 1 µM
[18] = molecular target: T7, cAMP-dependent protein kinase catalytic subunit PRKX (Homo sapiens) (UniProt P51817); settings: at 0.1 µM
T7 sequence (whole entry): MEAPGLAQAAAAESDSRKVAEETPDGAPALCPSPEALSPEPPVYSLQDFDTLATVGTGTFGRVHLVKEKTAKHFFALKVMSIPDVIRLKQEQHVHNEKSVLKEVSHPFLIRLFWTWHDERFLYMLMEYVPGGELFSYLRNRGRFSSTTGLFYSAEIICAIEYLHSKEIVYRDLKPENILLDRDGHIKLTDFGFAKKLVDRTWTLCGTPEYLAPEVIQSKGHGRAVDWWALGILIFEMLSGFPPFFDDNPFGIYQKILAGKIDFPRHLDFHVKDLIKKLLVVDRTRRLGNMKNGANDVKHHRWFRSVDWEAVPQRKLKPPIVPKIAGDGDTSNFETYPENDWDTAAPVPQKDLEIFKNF

[19] = molecular target: T7, cAMP-dependent protein kinase catalytic subunit PRKX (Homo sapiens); settings: at 1 µM
[20] = molecular target: Rho-associated protein kinase 1 (Homo sapiens) (UniProt Q13464); settings: at 0.1 µM;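 further: values are mean percent inhibition of ROCK1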
Chain of Rho-associated protein kinase 1 (Homo sapiens) (Q13464 2-1354 limits assumed): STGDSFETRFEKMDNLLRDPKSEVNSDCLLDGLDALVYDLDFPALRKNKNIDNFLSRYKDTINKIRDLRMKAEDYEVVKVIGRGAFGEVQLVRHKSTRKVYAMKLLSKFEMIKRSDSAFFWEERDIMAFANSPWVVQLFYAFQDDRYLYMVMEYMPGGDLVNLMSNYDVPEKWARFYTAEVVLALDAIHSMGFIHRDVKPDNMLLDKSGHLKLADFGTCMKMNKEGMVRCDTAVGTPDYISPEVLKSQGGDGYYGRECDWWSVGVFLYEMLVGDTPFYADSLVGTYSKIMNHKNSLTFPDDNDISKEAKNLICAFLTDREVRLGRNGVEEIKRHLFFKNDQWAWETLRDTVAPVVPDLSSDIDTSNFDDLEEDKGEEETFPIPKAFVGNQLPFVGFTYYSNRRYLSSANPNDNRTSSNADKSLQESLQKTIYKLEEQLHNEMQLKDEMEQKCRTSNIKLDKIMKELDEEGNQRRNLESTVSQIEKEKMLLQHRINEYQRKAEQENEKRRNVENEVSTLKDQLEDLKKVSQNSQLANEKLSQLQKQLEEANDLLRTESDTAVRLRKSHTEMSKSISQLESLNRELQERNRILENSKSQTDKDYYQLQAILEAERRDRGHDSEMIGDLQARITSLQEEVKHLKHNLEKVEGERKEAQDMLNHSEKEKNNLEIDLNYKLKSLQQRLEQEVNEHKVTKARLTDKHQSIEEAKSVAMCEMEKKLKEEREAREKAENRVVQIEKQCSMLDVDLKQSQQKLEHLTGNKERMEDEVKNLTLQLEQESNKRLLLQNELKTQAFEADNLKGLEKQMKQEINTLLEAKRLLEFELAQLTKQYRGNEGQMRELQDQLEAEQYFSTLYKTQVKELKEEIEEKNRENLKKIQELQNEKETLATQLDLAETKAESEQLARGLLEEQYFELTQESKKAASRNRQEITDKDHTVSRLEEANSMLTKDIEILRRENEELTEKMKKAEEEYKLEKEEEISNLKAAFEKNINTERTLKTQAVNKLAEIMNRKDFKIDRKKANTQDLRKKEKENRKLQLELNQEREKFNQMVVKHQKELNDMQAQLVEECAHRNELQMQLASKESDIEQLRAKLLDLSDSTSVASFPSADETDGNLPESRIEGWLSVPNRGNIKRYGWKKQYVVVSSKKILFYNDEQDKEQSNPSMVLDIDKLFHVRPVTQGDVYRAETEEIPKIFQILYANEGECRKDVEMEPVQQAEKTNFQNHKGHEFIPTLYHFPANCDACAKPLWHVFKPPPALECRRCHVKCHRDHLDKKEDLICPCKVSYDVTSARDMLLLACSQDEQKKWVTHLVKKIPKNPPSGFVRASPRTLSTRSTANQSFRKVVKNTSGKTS

Chain of Protein kinase C beta type (Homo sapiens) (P05771 2-671 limits assumed): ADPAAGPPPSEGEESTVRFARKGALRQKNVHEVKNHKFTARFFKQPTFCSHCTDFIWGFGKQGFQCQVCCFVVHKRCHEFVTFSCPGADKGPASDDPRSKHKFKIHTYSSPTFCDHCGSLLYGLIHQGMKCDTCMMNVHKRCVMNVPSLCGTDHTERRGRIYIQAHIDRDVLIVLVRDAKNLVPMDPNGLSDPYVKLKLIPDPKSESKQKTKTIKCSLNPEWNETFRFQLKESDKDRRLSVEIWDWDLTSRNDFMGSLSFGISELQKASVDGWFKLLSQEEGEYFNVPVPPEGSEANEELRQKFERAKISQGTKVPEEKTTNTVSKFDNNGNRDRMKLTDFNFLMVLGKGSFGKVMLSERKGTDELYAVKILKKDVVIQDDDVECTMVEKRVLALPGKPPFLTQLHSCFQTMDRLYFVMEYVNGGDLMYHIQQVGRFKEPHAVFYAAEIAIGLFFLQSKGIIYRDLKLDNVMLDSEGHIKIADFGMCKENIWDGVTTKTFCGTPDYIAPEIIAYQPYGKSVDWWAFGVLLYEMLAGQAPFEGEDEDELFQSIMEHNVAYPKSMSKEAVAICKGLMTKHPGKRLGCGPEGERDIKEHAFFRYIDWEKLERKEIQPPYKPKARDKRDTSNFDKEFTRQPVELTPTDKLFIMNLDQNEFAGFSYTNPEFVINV
Chain of Protein kinase C theta type (Homo sapiens) (Q04759 whole entry, looked up): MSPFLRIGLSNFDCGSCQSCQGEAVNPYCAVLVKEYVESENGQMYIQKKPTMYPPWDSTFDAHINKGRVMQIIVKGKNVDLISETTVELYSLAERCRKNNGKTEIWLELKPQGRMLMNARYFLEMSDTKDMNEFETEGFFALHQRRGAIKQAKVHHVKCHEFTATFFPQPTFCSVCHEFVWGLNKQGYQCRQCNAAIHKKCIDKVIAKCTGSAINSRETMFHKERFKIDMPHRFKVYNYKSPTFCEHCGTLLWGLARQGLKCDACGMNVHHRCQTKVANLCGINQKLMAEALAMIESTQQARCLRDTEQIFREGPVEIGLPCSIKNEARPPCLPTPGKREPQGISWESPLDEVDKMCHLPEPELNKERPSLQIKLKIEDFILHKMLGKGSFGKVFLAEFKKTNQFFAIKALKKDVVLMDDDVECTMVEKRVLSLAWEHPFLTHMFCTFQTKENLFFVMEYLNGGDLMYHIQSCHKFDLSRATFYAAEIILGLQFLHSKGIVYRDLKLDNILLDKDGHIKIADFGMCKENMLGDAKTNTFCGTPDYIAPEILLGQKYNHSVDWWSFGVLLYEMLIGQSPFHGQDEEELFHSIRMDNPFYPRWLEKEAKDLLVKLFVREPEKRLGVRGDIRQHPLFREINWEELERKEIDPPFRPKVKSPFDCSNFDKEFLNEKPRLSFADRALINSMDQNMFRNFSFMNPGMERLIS

Compound	inhibition [1] [%]	inhibition [2] [%]	inhibition [3] [%]	inhibition [4] [%]	inhibition [5] [%]	inhibition [6] [%]	inhibition [7] [%]	inhibition [8] [%]	inhibition [9] [%]	inhibition [10] [%]	inhibition [11] [%]	inhibition [12] [%]	inhibition [13] [%]	inhibition [14] [%]	inhibition [15] [%]	inhibition [16] [%]	inhibition [17] [%]	inhibition [18] [%]	inhibition [19] [%]	inhibition [20] [%]
Cc1ccc(C(=O)NC(C)C)cc1-c1ccc(C(=O)NCC2CC2)cc1	-2.88	-0.44	-0.8	-1.25	-1.29	-0.65	-0.9	-3.39	-3.57	-1.97	-0.88	-3.09	-2.84	-3.24	-2.98	-1.45	-0.98	-1.5	-1.51	-1.38
O=C1Nc2ccc(I)cc2C1=Cc1cc(Br)c(O)c(Br)c1	2.63	0.72	1.75	1.74	2.5	0.99	1.87	3.52	4.76	2.97	1.24	3.73	3.16	3.82	5.76	2.47	6.45	0.49	2.04	2.76
COc1ccc(C2=C(N3CCc4ccccc43)C(=O)NC2=O)cc1	3.73	2.04	2.17	2.55	5.71	1.22	3.96	4.69	9.24	5.06	7.9	4.84	8.41	1.67	6.23	1.42	4.94	2.47	2.49	0.56
